Out of some 5,500 compounds screened, about 2,000 (36%) were called active. About 18% were inconclusive and are not listed. Cut-off read from the data, not from the text of the source: active = normalized growth mostly below about 0.91 (no sharp cut-off); inconclusive = no clear call, values can overlap the other calls; inactive = mostly above about 0.92. The list shows a part of the results.
Experiment: chemical genetic growth profiling, strain panel (AID 1159580);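 note: tested at 20 µM; growth read once vehicle control cultures reached saturation at 30 °C; 1 = growth at the plate median or of vehicle wells; lower values mean less growth of the strain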
Conditions: growth OD

Measured: normalized growth

COC(=O)CCCOc1ccc(Cl)cc1Cl
inactive: S. cerevisiae deletion strains, locus YJR043C, strain POL32, active compounds read low 0.979 | S. cerevisiae deletion strains, locus YJR075W, strain HOC1, active compounds read low 0.995 | S. cerevisiae deletion strains, locus YKL009W, strain mrt4, active compounds read low 1.01 | S. cerevisiae deletion strains, locus YKL068W, active compounds read low 0.98 | S. cerevisiae deletion strains, locus YKL085W, strain MDH1 (second series), active compounds read low 0.982 | S. cerevisiae deletion strains, locus YKL085W, strain MDH1, active compounds read low 0.982 | S. cerevisiae deletion strains, locus YKL160W, strain elf1, active compounds read low 0.964 | S. cerevisiae deletion strains, locus YKL190W, strain CNB1, active compounds read low 0.99 | S. cerevisiae deletion strains, locus YKR001C, strain vps1, active compounds read low 0.987 | S. cerevisiae deletion strains, locus YKR026C, strain gcn3, active compounds read low 0.946 | S. cerevisiae deletion strains, locus YKR091W, strain srl3, active compounds read low 0.96 | S. cerevisiae deletion strains, locus YLL001W, strain dnm1, active compounds read low 0.957 | S. cerevisiae deletion strains, locus YLL026W, active compounds read low 0.957 | S. cerevisiae deletion strains, locus YLL041C, strain sdh2, active compounds read low 0.957 | S. cerevisiae deletion strains, locus YLR027C, strain aat2, active compounds read low 0.952 | S. cerevisiae deletion strains, locus YLR039C, strain RIC1, active compounds read low 0.982 | S. cerevisiae deletion strains, locus YLR058C, strain SHM2, active compounds read low 1 | S. cerevisiae deletion strains, locus YLR102C, strain apc9, active compounds read low 0.997 | S. cerevisiae deletion strains, locus YLR221C, strain rsa3, active compounds read low 0.967 | S. cerevisiae deletion strains, locus YLR258W, strain gsy2, active compounds read low 0.951 | S. cerevisiae deletion strains, locus YLR262C, strain YPT6 (second series), active compounds read low 0.92 | S. cerevisiae deletion strains, locus YLR262C, strain YPT6, active compounds read low 0.925 | S. cerevisiae deletion strains, locus YLR268W, strain sec22, active compounds read low 1.01 | S. cerevisiae deletion strains, locus YLR320W, strain mms22, active compounds read low 0.924 | S. cerevisiae deletion strains, locus YLR330W, strain CHS5, active compounds read low 0.991 | S. cerevisiae deletion strains, locus YLR342W, strain FKS1 (second series), active compounds read low 1 | S. cerevisiae deletion strains, locus YLR342W, strain FKS1, active compounds read low 0.948 | S. cerevisiae deletion strains, locus YLR357W, strain rsc2, active compounds read low 0.97 | S. cerevisiae deletion strains, locus YLR370C, strain arc18, active compounds read low 0.963 | S. cerevisiae deletion strains, locus YLR371W, strain rom2, active compounds read low 0.999 | S. cerevisiae deletion strains, locus YLR384C, strain iki3, active compounds read low 0.957 | S. cerevisiae deletion strains, locus YLR418C, strain cdc73, active compounds read low 1.02 | S. cerevisiae deletion strains, locus YML016C, strain PPZ1, active compounds read low 0.988 | S. cerevisiae deletion strains, locus YML032C, strain rad52, active compounds read low 1.01 | S. cerevisiae deletion strains, locus YML120C, strain ndi1, active compounds read low 0.967 | S. cerevisiae deletion strains, locus YML124C, strain tub3, active compounds read low 0.995 | S. cerevisiae deletion strains, locus YMR058W, strain fet3, active compounds read low 0.966 | S. cerevisiae deletion strains, locus YMR078C, strain ctf18, active compounds read low 1 | S. cerevisiae deletion strains, locus YMR125W, strain sto1, active compounds read low 0.954 | S. cerevisiae deletion strains, locus YMR129W, active compounds read low 0.95 | S. cerevisiae deletion strains, locus YMR205C, strain PFK2, active compounds read low 0.948 | S. cerevisiae deletion strains, locus YMR223W, strain ubp8, active compounds read low 1.01 | S. cerevisiae deletion strains, locus YMR231W, strain pep5, active compounds read low 0.949 | S. cerevisiae deletion strains, locus YMR263W, strain SAP30, active compounds read low 0.999 | S. cerevisiae deletion strains, locus YMR307W, strain GAS1, active compounds read low 0.98 | S. cerevisiae deletion strains, locus YNL067W, strain RPL9B, active compounds read low 0.995 | S. cerevisiae deletion strains, locus YNL071W, strain lat1, active compounds read low 0.967 | S. cerevisiae deletion strains, locus YNL128W, strain TEP1, active compounds read low 1 | S. cerevisiae deletion strains, locus YNL153C, strain GIM3, active compounds read low 0.999 | S. cerevisiae deletion strains, locus YNL209W, strain ssb2, active compounds read low 0.962 | S. cerevisiae deletion strains, locus YNL233W, strain BNI4, active compounds read low 1 | S. cerevisiae deletion strains, locus YNL248C, strain rpa49, active compounds read low 0.964 | S. cerevisiae deletion strains, locus YNL250W, strain rad50, active compounds read low 0.978 | S. cerevisiae deletion strains, locus YNL271C, strain bni1, active compounds read low 0.976 | S. cerevisiae deletion strains, locus YNL298W, strain CLA4, active compounds read low 0.985 | S. cerevisiae deletion strains, locus YNL307C, strain MCK1, active compounds read low 0.968 | S. cerevisiae deletion strains, locus YNL322C, strain KRE1 (second series), active compounds read low 0.957 | S. cerevisiae deletion strains, locus YNL322C, strain KRE1, active compounds read low 0.994 | S. cerevisiae deletion strains, locus YNR049C, strain mso1, active compounds read low 0.95 | S. cerevisiae deletion strains, locus YNR052C, strain pop2, active compounds read low 1.01 | S. cerevisiae deletion strains, locus YOL006C, strain TOP1, active compounds read low 0.971 | S. cerevisiae deletion strains, locus YOL012C, strain htz1 1.55 | S. cerevisiae deletion strains, locus YOL147C, strain pex11, active compounds read low 0.99 | S. cerevisiae deletion strains, locus YOR001W, strain rrp6, active compounds read low 0.983 | S. cerevisiae deletion strains, locus YOR061W, strain CKA2, active compounds read low 0.989 | S. cerevisiae deletion strains, locus YOR069W, strain VPS5, active compounds read low 1 | S. cerevisiae deletion strains, locus YOR070C, strain gyp1, active compounds read low 0.956 | S. cerevisiae deletion strains, locus YOR080W, strain dia2, active compounds read low 0.946 | S. cerevisiae deletion strains, locus YOR083W, strain WHI5, active compounds read low 0.957 | S. cerevisiae deletion strains, locus YOR106W, strain vam3, active compounds read low 0.991 | S. cerevisiae deletion strains, locus YOR136W, strain idh2, active compounds read low 1 | S. cerevisiae deletion strains, locus YOR144C, strain elg1, active compounds read low 0.998 | S. cerevisiae deletion strains, locus YOR184W, strain ser1, active compounds read low 0.993 | S. cerevisiae deletion strains, locus YOR265W, strain rbl2, active compounds read low 0.956 | S. cerevisiae deletion strains, locus YOR270C, strain vph1, active compounds read low 0.963 | S. cerevisiae deletion strains, locus YOR290C, strain snf2, active compounds read low 0.974 | S. cerevisiae deletion strains, locus YOR316C, strain cot1, active compounds read low 1 | S. cerevisiae deletion strains, locus YPL051W, strain arl3, active compounds read low 0.972 | S. cerevisiae deletion strains, locus YPL055C, strain LGE1, active compounds read low 0.978 | S. cerevisiae deletion strains, locus YPL078C, strain atp4, active compounds read low 0.948 | S. cerevisiae deletion strains, locus YPL106C, strain sse1, active compounds read low 0.964 | S. cerevisiae deletion strains, locus YPL240C, strain hsp82, active compounds read low 0.948 | S. cerevisiae deletion strains, locus YPL241C, strain CIN2, active compounds read low 0.993 | S. cerevisiae deletion strains, locus YPR119W, strain clb2, active compounds read low 0.995 | S. cerevisiae deletion strains, locus YPR141C, strain kar3, active compounds read low 0.981 | S. cerevisiae deletion strains, locus YPR163C, strain tif3, active compounds read low 1 | S. cerevisiae deletion strains, locus YPR167C, strain met16, active compounds read low 0.999 | S. cerevisiae deletion strains, strain wtn01, active compounds read low 0.995 | S. cerevisiae strains, strain wild type, active compounds read low 0.975

Reference: PubChem BioAssay AID1159580 (chemical genetic matrix, 2015)
